In PubChem BioAssay (EPA / NIEHS) one finds outcome and AC50 data, which are given here for 27 molecules.

Several values for one entry are separate records, joined by “and”; a condition that tells them apart may be missing. Identical values can stand only once. The source holds several records for some structures; these can differ, active in one and inactive in another. Activity calls are given as the source filed them. Rule for the calls: active = hit-call score of the fitted dose curve at least 0.9, where 1 is the maximum; inactive = score below 0.9.

Read-out in assay [1]: Monocyte Chemoattractant Protein-1 (MCP1), CCL2 (gene 6347)
As to the kind of experiment: BSK_SAg_MCP1: BioMAP Diversity Plus: SAg Assay for Monocyte Chemoattractant Protein-1 (MCP1) Biomarker Activity (AID 2283090). The conditions noted are these: primary human HUVEC with PBMC; actives raise or lower the signal. In outline: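 Values derive from bidirectional fitting of ELISA-measured MCP1 against DMSO controls. Readings were taken 24 h after dosing human vascular endothelial cells co-cultured with peripheral blood mononuclear cells under superantigen stimulation.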

Read-out in assay [2]: E-selectin (Homo sapiens) (UniProt P16581)
As to the kind of experiment: BSK_SAg_Eselectin: BioMAP Diversity Plus: SAg Assay for Eselectin Biomarker Activity (AID 2283091). The conditions noted are these: primary human HUVEC with PBMC; actives raise or lower the signal. In outline: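 Endpoint values derive from bidirectional fitting relative to DMSO, using ELISA-measured E-selectin in a human vascular co-culture (umbilical vein endothelium plus PBMC) sampled 24 h after dosing.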

Read-out in assay [3]: Monokine induced gamma interferon (MIG), CXCL9 (gene 4283)
Nature of the assay: BSK_SAg_MIG: BioMAP Diversity Plus: SAg Assay for Monokine induced gamma interferon (MIG) Biomarker Activity (AID 2283092). The following applies: primary human HUVEC with PBMC; actives raise or lower the signal. The gist of the method: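 HUVEC plus human PBMC co-culture, chemicals dosed and MIG (CXCL9) quantified by ELISA at 24 h. Bidirectional curve fitting against DMSO as negative control and baseline, so both gain and loss of signal count as activity.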

Assay [4] in a line: BSK_SAg_PBMCCytotoxicity: PBMC Cytotoxicity Assessment in the BioMAP Diversity Plus: SAg Assay (AID 2283093).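 For AC50: PBMC superantigen activated with SEB plus TSST-1 one hour after compound addition.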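 Note: PBMC viability measured as Alamar Blue reduction fluorescence at 546/580 nm; fitted both ways against DMSO so a hit may be loss or gain of signal.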 The conditions noted are these: primary human HUVEC with PBMC. In outline: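 Alamar Blue reduction (6 h, 546/580 nm) reports PBMC cytotoxicity after 90 h superantigen activation (SEB, TSST-1; 20 ng/mL final each) with 1 h compound pre-treatment. Gain or loss of signal fitted versus DMSO.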

Read-out in assay [5]: Interleukin-8 (IL8), CXCL8 (gene 3576)
As to the kind of experiment: BSK_SAg_IL8: BioMAP Diversity Plus: SAg Assay for Interleukin-8 (IL8) Biomarker Activity (AID 2283094). The conditions noted are these: primary human HUVEC with PBMC; actives raise or lower the signal. The gist of the method: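 Chemicals were dosed onto a human endothelial–PBMC co-culture, and IL-8 was quantified by ELISA after 24 h. Both increases and decreases were fitted relative to DMSO.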

The nature of assay [6]: BSK_SAg_Proliferation: Cell Proliferation Assessment in the BioMAP Diversity Plus: SAg Assay (AID 2283095).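 Note: relative cell number as total protein by SRB absorbance in sub-confluent culture.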 The following applies: primary human HUVEC with PBMC. In outline:
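Absorbance of sulforhodamine B at 560 nm reports total protein in a human vascular endothelial/PBMC co-culture after 96 h chemical exposure. Gain or loss of signal is fitted in both directions against DMSO.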

A short description of assay [7]: BSK_SAg_SRB: Viability Assessment in the BioMAP Diversity Plus: SAg Assay (AID 2283096).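 Note: cells read one day after compound addition; hits may be either gain or loss of signal compared with DMSO.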 The conditions noted are these: primary human HUVEC with PBMC. The gist of the method: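 This overt-cytotoxicity endpoint quantifies protein in human endothelial/PBMC co-cultures at 24 h using SRB absorbance (560 nm) after trichloroacetic acid fixation. Values reflect signal change from the DMSO negative control, fitted bidirectionally.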

Chain of E-selectin (Homo sapiens) (P16581 whole entry, looked up): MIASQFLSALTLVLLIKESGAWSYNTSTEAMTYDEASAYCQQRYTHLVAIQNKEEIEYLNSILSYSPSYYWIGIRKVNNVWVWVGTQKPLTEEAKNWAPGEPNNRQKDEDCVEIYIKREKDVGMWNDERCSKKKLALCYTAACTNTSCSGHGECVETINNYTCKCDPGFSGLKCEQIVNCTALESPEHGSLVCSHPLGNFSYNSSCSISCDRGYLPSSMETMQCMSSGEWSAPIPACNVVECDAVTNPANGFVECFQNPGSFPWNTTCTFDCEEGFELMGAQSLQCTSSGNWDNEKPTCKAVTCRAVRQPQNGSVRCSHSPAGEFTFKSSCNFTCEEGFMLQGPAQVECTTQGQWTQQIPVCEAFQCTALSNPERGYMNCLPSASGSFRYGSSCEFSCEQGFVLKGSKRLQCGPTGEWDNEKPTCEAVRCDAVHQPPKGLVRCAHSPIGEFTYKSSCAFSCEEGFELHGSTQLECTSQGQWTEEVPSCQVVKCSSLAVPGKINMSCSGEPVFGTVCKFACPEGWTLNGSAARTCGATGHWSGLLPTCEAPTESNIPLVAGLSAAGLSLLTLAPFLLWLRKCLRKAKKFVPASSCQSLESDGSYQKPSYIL

For `C=C(C)C(=O)OCCCCCCCCCCCC`, the result in assay [1], in assay [2], in assay [3], in assay [4], in assay [5] and in assay [6] was inactive. Further, the result in assay [7] was inactive.
As for `O=C(O)C(F)(F)C(F)(F)C(F)(F)C(F)(F)C(=O)O`, the outcome in assay [1], in assay [2], in assay [3], in assay [4], in assay [5] and in assay [6] was inactive. Further, the result in assay [7] was inactive.
One may read the AC50 as the midpoint of the concentration-response curve, whichever way the signal moves. Consider `C=CC(=O)OCC(C)OCC(C)OCC(C)OC(=O)C=C` (stereo not given), for which the AC50 was 10.5 µM (active) in assay [1]; 5.5 µM (active) in assay [2]; 20 µM (active) in assay [3]; 5.29 µM (active) in assay [4]; 3.14 µM (active) in assay [5]; 2.88 µM (active) in assay [6]. The AC50 in assay [7] is 21.6 µM (active).
For the molecule `O=C(Cl)c1c(Cl)c(Cl)c(C(=O)Cl)c(Cl)c1Cl`, the result in assay [1], in assay [2], in assay [3], in assay [4], in assay [5] and in assay [6] was inactive. In assay [7], the result was inactive.
For the molecule `CC(c1cc(C(C)(C)C)cc(C(C)(C)C)c1O)c1cc(C(C)(C)C)cc(C(C)(C)C)c1O`, the outcome in assay [1], in assay [2], in assay [3], in assay [4], in assay [5] and in assay [7] was inactive. The AC50 in assay [6] is 5.29 µM (active).
As to `O=C1CCCCCCCCCCC1`, the result in assay [1], in assay [2], in assay [3], in assay [4], in assay [5] and in assay [6] was inactive. Also, the outcome in assay [7] was inactive.
Take `CC(CCC(=O)O)(c1ccc(O)cc1)c1ccc(O)cc1`: the outcome in assay [1], in assay [2], in assay [3], in assay [4], in assay [5] and in assay [6] was inactive. Further, in assay [7], the outcome was inactive.
For the molecule `O=C1CCCCCCCCCCCN1`, the outcome in assay [1], in assay [2], in assay [3], in assay [4], in assay [5] and in assay [6] was inactive. In addition, the result in assay [7] was inactive.
In the case of `COc1ccc(C(=O)c2ccccc2)c(O)c1`, the result in assay [1], in assay [2], in assay [3], in assay [4], in assay [5] and in assay [6] was inactive. Further, the result in assay [7] was inactive.
Take `CC(Cl)COP(=O)(OCC(C)Cl)OCC(C)Cl` (stereo not given): the outcome in assay [1], in assay [2], in assay [3], in assay [4], in assay [5] and in assay [6] was inactive. For the same molecule, the result in assay [7] was inactive.
As to `CC/C=C\C/C=C\C/C=C\CCCCCCCC(=O)OC`, the half-maximal activity concentration (AC50) in assay [1] was 33.8 µM (active); in assay [2] it was 13 µM (active); in assay [3], 37.2 µM (active); in assay [4] it was 20 µM (active); in assay [5] it was 20 µM (active); in assay [6] it was 6.5 µM (active). The AC50 in assay [7] was 29 µM (active).
For the molecule `Fc1ccc(Br)cc1`, the result in assay [1], in assay [2], in assay [3], in assay [4], in assay [5] and in assay [6] was inactive. Moreover, the outcome in assay [7] was inactive.
On to `CCOC(=O)C1=NN(c2ccc(Cl)cc2Cl)C(C)(C(=O)OCC)C1` (stereo not given), for which the outcome in assay [1], in assay [2], in assay [3], in assay [4], in assay [5] and in assay [6] was inactive. Also, in assay [7], the result was inactive.
For the molecule `CCC1(C)C(=O)N(Cl)C(=O)N1Cl` (stereo not given), the result in assay [1], in assay [2], in assay [3], in assay [4], in assay [5] and in assay [6] was inactive. The result in assay [7] was inactive.
Turning to `O=C(Oc1ccccc1)c1ccccc1C(=O)Oc1ccccc1`, the outcome in assay [1], in assay [2], in assay [3], in assay [4], in assay [5] and in assay [7] was inactive. In addition, in assay [6], the AC50 was 20 µM (active).
`CCCCC1C(=O)N(c2ccccc2)N(c2ccccc2)C1=O`: the outcome in assay [1], in assay [2], in assay [3], in assay [4], in assay [5] and in assay [6] was inactive. For the same molecule, the outcome in assay [7] was inactive.
Turning to `CC=C(C)C(C)=O`, the outcome in assay [1], in assay [2], in assay [3], in assay [4], in assay [5] and in assay [6] was inactive. Also, the result in assay [7] was inactive.
For the molecule `Nc1ccc(C(=O)O)cc1`, the result in assay [1], in assay [2], in assay [3], in assay [4], in assay [5] and in assay [6] was inactive. In addition, the result in assay [7] was inactive.
In the case of `COc1ccc(C(=O)/C(Br)=C\C(=O)O)cc1`, the AC50 in assay [1] was 20 µM (active); in assay [2], 7.92 µM (active) and 7.11 µM (active); in assay [3], 35.2 µM (active) and 34.5 µM (active); in assay [4] it was 12 µM (active) and 7.54 µM (active); in assay [5], 3.97 µM (active); in assay [6], 6.87 µM (active) and 2.13 µM (active). Besides, the AC50 in assay [7] is 25.9 µM (active) and 31.6 µM (active). The outcome in assay [5] was inactive.
For the molecule `CC(C)[N+](C)(CCOC(=O)C1c2ccccc2Oc2ccccc21)C(C)C`, the result in assay [1], in assay [2], in assay [3], in assay [4], in assay [5] and in assay [6] was inactive. Moreover, the result in assay [7] was inactive.
As for `CCCCCCCO`, the outcome in assay [1], in assay [2], in assay [3], in assay [4], in assay [5] and in assay [6] was inactive. Further, in assay [7], the result was inactive.
Regarding `CC(C)C(=O)OCCc1ccccc1`, the result in assay [1], in assay [2], in assay [3], in assay [4], in assay [5] and in assay [6] was inactive. Moreover, the result in assay [7] was inactive.
`CC(C)CCCCCOC(=O)CS`: the result in assay [1], in assay [2], in assay [3], in assay [4], in assay [5] and in assay [6] was inactive. In addition, the result in assay [7] was inactive.
Consider `Oc1c(Cl)cc(Cl)c(Cl)c1Cl`, for which the AC50 in assay [1] is 31.2 µM (active); in assay [2] it was 20 µM (active); in assay [3], 32.2 µM (active); in assay [4], 0.0683 µM (active); in assay [5], 29.9 µM (active); in assay [6] it was 20 µM (active). Moreover, the AC50 in assay [7] was 20 µM (active).
Turning to `CC1=CC=C(C(C)C)CC1`, the result in assay [1], in assay [2], in assay [3], in assay [4], in assay [5] and in assay [6] was inactive. Moreover, the outcome in assay [7] was inactive.
Turning to `C=CC(=O)NCOCCCC`, the result in assay [1], in assay [2], in assay [3], in assay [4], in assay [5] and in assay [6] was inactive. The outcome in assay [7] was inactive.
On to `Nc1nc(N)nc(-c2ccccc2)n1`, for which the result in assay [1], in assay [2], in assay [3], in assay [4], in assay [5] and in assay [6] was inactive. For the same molecule, the result in assay [7] was inactive.
